PubChem BioAssay (Tox21)
Records with an inconclusive call do not appear. Where a call stands in place of a potency, no number is given. Active and inactive are the calls of the source. Calls follow the shape of the dose curve; as a rule, active = well fitted cell-killing curve with a large enough effect in the repeat runs; inconclusive = weak or mixed curves, or effect the other way; inactive = no such curve, though single readings can be large or run the other way.
Potency is read from the fitted curve at half-maximal effect.

Assay: qHTS assay to identify small molecule agonists of the estrogen receptor alpha (ER-alpha) signaling pathway in the presence of an antagonist - cell viability counter screen (AID 1259386); also: nearly all actives have a fitted effect of over 30% in size
Conditions: VM7Luc4E2 viability, CellTiter-Fluor fluorescence, 22 h; series mostly up to 92.4 µM
Outline: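 Compounds tested at 15 concentrations for 22 h at 37C alongside 10.0nM (final) ICI-182,780 antagonist, in VM7Luc4E2 cells grown in phenol red-free, charcoal-stripped medium. Viability read by CellTiter-Fluor fluorescence after 1 h reagent incubation.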
In the case of `CC(C)(C)CC(C)(C)c1ccc(O)c(Cc2ccc(Cl)cc2Cl)c1`, the Potency is reported as 29.8 µM (active). With `Nc1nc2ccccc2n1Cc1ccc(F)cc1` the Potency was 29.8 µM (active). With `CCCCC(CC)COC(=O)c1ccccc1C(=O)O` (configuration not stated) the Potency was “inactive”. For `N/C(=N\N=C\c1ccc(Cl)cc1)N/N=C/c1ccc(Cl)cc1`, the Potency was “inactive”. In the case of `C[C@@H]1C[C@H]2[C@@H]3CCC4=CC(=O)C=C[C@]4(C)[C@@]3(Cl)[C@@H](O)C[C@]2(C)[C@@]1(OC(=O)c1ccco1)C(=O)CCl`, the Potency is reported as “inactive”. In the case of `O=[N+]([O-])c1cc([N+](=O)[O-])c2ccc(S(=O)(=O)O)cc2c1O`, the Potency is reported as 19.2 µM (active). For `C[C@H](CCC(=O)O)[C@H]1CC[C@H]2[C@@H]3CC[C@@H]4C[C@H](O)CC[C@]4(C)[C@H]3CC[C@]12C`, the Potency was “inactive”. In the case of `O=C(Oc1ccccc1)c1ccccc1C(=O)Oc1ccccc1`, the Potency is reported as “inactive”. For `Cc1ccc(O)c(C(C)(C)C)c1`, the Potency was “inactive”. For `C/C=C1/C(=O)C[C@H]2[C@@H]3CCC4=CC(=O)CC[C@]4(C)[C@H]3CC[C@]12C`, the Potency was “inactive”. For `CC1=NC(C)OC1C` (configuration not stated), the Potency was “inactive”. With `C[n+]1cc2c3c(ccc2c2ccc4cc5c(cc4c21)OCO5)OCO3` the Potency was 13 µM (active). With `CN(C)c1ccc(C2(c3ccc(N(C)C)cc3)OC(=O)c3cc(N(C)C)ccc32)cc1` the Potency was “inactive”. For `CCCC(C)c1ccccc1O` (configuration not stated), the Potency was “inactive”. For `CCOC(=O)c1nc(C(Cl)(Cl)Cl)n(-c2ccc(Cl)cc2Cl)n1`, the Potency was “inactive”. In the case of `OCCN1CCN(CC/C=C2/c3ccccc3Sc3ccc(C(F)(F)F)cc32)CC1`, the Potency is reported as “inactive”. For `CNc1ccc(O)cc1`, the Potency was 61 µM (active). With `NC(=O)CC[C@@H]1NC(=O)[C@H](Cc2ccccc2)NC(=O)[C@H](Cc2ccc(O)cc2)NC(=O)CCSSC[C@@H](C(=O)N2CCC[C@H]2C(=O)N[C@@H](CCCN=C(N)N)C(=O)NCC(N)=O)NC(=O)[C@H](CC(N)=O)NC1=O` the Potency was “inactive”. In the case of `O=C1C=CC(=O)N1c1ccc(Cc2ccc(N3C(=O)C=CC3=O)cc2)cc1`, the Potency is reported as “inactive”. For `O=C(OCC1CO1)C1CCCCC1C(=O)OCC1CO1` (configuration not stated), the Potency was “inactive”. For `Clc1ccc(C(Cn2ccnc2)OCc2ccc(Sc3ccccc3)cc2)c(Cl)c1` (configuration not stated), the Potency was “inactive”. In the case of `CCN(C(=O)N(CC)c1ccccc1)c1ccccc1`, the Potency is reported as “inactive”. With `CC1(C)CCC(C)(C)c2cc(C(=O)Nc3ccc(C(=O)O)cc3)ccc21` the Potency was “inactive”. In the case of `CN(C)CCCOC1(Cc2ccccc2)CCCCCC1`, the Potency is reported as “inactive”. With `COc1cccc2c1C(=O)c1c(O)c3c(c(O)c1C2=O)C[C@@](O)(C(=O)CO)C[C@@H]3O[C@H]1C[C@H](N)[C@H](O[C@@H]2CCCCO2)[C@H](C)O1` the Potency was 23.7 µM (active). For `Cc1cc2c(cc1C(F)(F)F)N(C(=O)Nc1ccc(Oc3cccnc3C)nc1)CC2`, the Potency was “inactive”. With `CCCCCCCCCCCC[N+](C)(C)CCCCCCCCCCCC` the Potency was 68.6 µM (active). In the case of `CCCCN1C(=O)[C@@H]([C@H](O)C2CCCCC2)NC(=O)C12CCN(Cc1ccc(Oc3ccc(C(=O)O)cc3)cc1)CC2`, the Potency is reported as “inactive”. For `CS(=O)(=O)CCNCc1ccc(-c2ccc3ncnc(Nc4ccc(OCc5cccc(F)c5)c(Cl)c4)c3c2)o1`, the Potency was “inactive”. For `O=CC=C(c1ccccc1)c1ccccc1`, the Potency was “inactive”. With `Oc1c(Cl)cc(Cl)c2cccnc12` the Potency was “inactive”. For `CC(=O)S[C@@H]1CC2=CC(=O)CC[C@]2(C)[C@H]2CC[C@@]3(C)[C@@H](CC[C@@]34CCC(=O)O4)[C@H]12`, the Potency was “inactive”.
